Source: PubChem BioAssay (EPA / NIEHS)
Inconclusive results are not listed. Calls of active or inactive are those of the source. How the source made its calls: active means hit-call score of the fitted dose curve at least 0.9, where 1 is the maximum; inconclusive means response in the unintended direction; inactive means score below 0.9.

Test: Tanguay_ZF_120hpf_AXIS_legacy: (Legacy) Oregon State University Tanguay Lab 120 Hour Post-fertilization zebrafish Assay for Body Axis Malformation (AID 2283635);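 on AC50: potency for an increased fraction of larvae scored with body axis malformation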
Procedure: Tanguay_ZF_120hpf_legacy is a whole embryo, multiplexed endpoint assay using zebrafish larvae exposed for 120 hours post fertilization on a 96-well plate.Tanguay_ZF_120hpf_AXIS_legacy is one of one assay component(s) measured or calculated from the Tanguay_ZF_120hpf_legacy assay. It is designed to make measurements of zebrafish development as detected with brightfield microscopy of developing zebrafish embryos.Data from the assay component Tanguay_ZF_120hpf_AXIS_legacy was analyzed into 1 assay endpoints. This assay endpoint, Tanguay_ZF_120hpf_AXIS_legacy, was analyzed in the positive analysis fitting direction relative to DMSO as the negative control and baseline of activity. Using a type of morphology reporter, gain-of-signal activity can be used to understand changes in developmentals as they relate to the whole embryo. To generalize the intended target to other relatable targets, this assay endpoint is annotated to the zebrafish development intended target family, where the subfamily is body axis morphogenesis.
Zebrafish husbandry: Tropical 5D wild-type adult zebrafish were housed in at an approximate density of 1000 per 100 gallon tank at the Sinnhuber Aquatic Research Laboratory, Oregon State University, Corvallis, OR. Each tank was kept at standard laboratory conditions of 28C on a 14-h light/10-h dark photoperiod in fish water consisting of reverse osmosis water supplemented with a commercially available salt (Instant Ocean). Spawning funnels were placed into the tanks the night prior, and embryos were collected and staged. To increase bioavailability, the chorion was enzymatically removed using pronase (63.6mg/ml, >/= 3.5U/mg, Sigma-Aldrich: P5147) at 4 hours post fertilization (hpf) using a custom automated dechorionator.Chemical exposures: Six hpf dechorionated embryos were placed 1 embryo per well in a 96-well plate prefilled with 90 ul of EM using automated embryo placement systems (AEPS). Ten microliters of each row of dilution plate 2 was added to 2 exposure plates. The final DMSO concentration used was 0.64% (vol/vol). Thirty-two embryos were also exposed to 5uM trimethyltin chloride (positive control). Plates were sealed to prevent evaporation and foil covered to reduce light exposure and kept in a 28C incubator. Embryos were statically exposed until 120 hpf. At 24 hpf, embryos were assessed for photomotor response using a custom photomotor response analysis tool (PRAT) and for developmental toxicity endpoints (MO24: mortality at 24 hpf, DP: developmental progression, SM: spontaneous movement, and NC: notochord distortion). At 120 hpf, locomotor activity was measured using Viewpoint Zebralab and assessed for 18 endpoints. Zebrafish acquisition and analysis program (ZAAP), a custom program designed to inventory, acquire, and manage zebrafish data, was used to collect developmental endpoints as either present or absent (i.e., binary responses were recorded). If mortality occurred for an embryo (at either 24 or 120 hpf), the non-mortality endpoints were not measured.
For `CCc1nc(N)nc(N)c1-c1ccc(Cl)cc1`, the outcome was “inactive”.
With `CCCC(=O)O` the outcome was “inactive”.
With `CCCCC(CC)CO` (stereo not given) the outcome was “inactive”.
In the case of `CC1(C)C(=O)NC(=O)N1CO`, the outcome is reported as “inactive”.
With `NC=O` the outcome was “inactive”.
With `Cc1ccc(-c2cc(C(F)(F)F)nn2-c2ccc(S(N)(=O)=O)cc2)cc1` the outcome was “inactive”.
For `CCOCCOCCO`, the outcome was “inactive”.
In the case of `Cc1c(C)c2c(c(C)c1O)CCC(C)(COc1ccc(CC3SC(=O)NC3=O)cc1)O2` (stereo not given), the outcome is reported as “inactive”.
In the case of `O=NO`, the outcome is reported as “inactive”.
With `O=C1O[C@H]([C@H](O)CO)C(O)=C1O` the outcome was “inactive”.
For `COc1ccc(C(=O)Nc2nc3ccccc3c(NCc3ccccc3)c2C#N)cc1`, the outcome was “inactive”.
With `CCCC[C@H]1CN(CC2CCOCC2)C(=O)OC12CCN(C1(C)CCN(C(=O)c3c(C)ncnc3C)CC1)CC2` the outcome was “inactive”.
In the case of `CN(C)CCCN1c2ccccc2Sc2ccc(Cl)cc21`, the outcome is reported as “inactive”.
In the case of `Cc1ccc(C(C)(C)C)c(O)c1`, the outcome is reported as “inactive”.
For `Cn1cnc2c1c(=O)[nH]c(=O)n2C`, the outcome was “inactive”.
With `CCC(C)N(C)C(=O)c1cc2ccccc2c(-c2ccccc2Cl)n1` (stereo not given) the outcome was “inactive”.
In the case of `CO[C@@H]1COCC[C@@H]1N[C@@H]1CC[C@@](C(=O)N2CCc3ncc(C(F)(F)F)cc3C2)(C(C)C)C1`, the outcome is reported as “inactive”.
In the case of `O=C1NC(=O)C(c2ccccc2)(c2ccccc2)N1`, the outcome is reported as “inactive”.
With `CN(C)CCCN(C)CCCN(C)C` the outcome was “inactive”.
With `CC(C)c1cccc(C(C)C)c1` the outcome was “inactive”.
In the case of `Nc1nc(Cl)nc2c1ncn2[C@H]1C[C@H](O)[C@@H](CO)O1`, the outcome is reported as “inactive”.
In the case of `CC(COCC(C)OC(=O)c1ccccc1)OC(=O)c1ccccc1` (stereo not given), the outcome is reported as “inactive”.
For `CC(C)(O)c1ccc(CNC(=O)c2cccnc2Oc2ccc(F)cc2)cc1`, the outcome was “inactive”.
For `C/C=C/C=C/C(=O)O`, the outcome was “inactive”.
For `C=CCc1ccc(OC)c(OC)c1`, the outcome was “inactive”.
In the case of `O=C(O)c1[nH]n(-c2ccc(S(=O)(=O)O)cc2)c(=O)c1N=Nc1ccc(S(=O)(=O)O)cc1`, the outcome is reported as “inactive”.
In the case of `CSc1ccc(Oc2ccc(S(N)(=O)=O)cc2CN(C)C)cc1C`, the outcome is reported as “inactive”.
For `CS(=O)(=O)c1ccc([C@@H](C[C@H]2CCC(=O)C2)C(=O)Nc2cnccn2)cc1Cl`, the outcome was “inactive”.
In the case of `S=c1[nH]c2ccccc2s1`, the AC50 is reported as 36.7 µM (active).
In the case of `O=C(O)CC(O)(CC(=O)O)C(=O)O`, the outcome is reported as “inactive”.
With `CCCCc1nc2cccnc2n1Cc1ccc(-c2ccccc2-c2nnn[nH]2)cc1` the outcome was “inactive”.
For `Nc1nc(=S)c2[nH]cnc2[nH]1`, the outcome was “inactive”.
With `CC(C)NCC(O)c1ccc(O)c(O)c1` (stereo not given) the outcome was “inactive”.
With `CN(C)C(=O)NC1(c2ccccc2)CCN(CCC[C@]2(c3ccc(Cl)c(Cl)c3)CCCN(C(=O)c3ccccc3)C2)CC1` the outcome was “inactive”.
In the case of `CCCCCCC(CCCCCCCCCCC(=O)OCC(COC(C)=O)OC(C)=O)OC(C)=O` (stereo not given), the outcome is reported as “inactive”.
With `Oc1ccc(O)cc1` the outcome was “inactive”.
In the case of `OCC(CO)n1cnc(-c2ccc(F)cc2)c1-c1ccnc(Oc2ccccc2)n1`, the outcome is reported as “inactive”.
For `CCN(CC)CCOc1ccc(C(=C(Cl)c2ccccc2)c2ccccc2)cc1`, the outcome was “inactive”.
For `CC(C)COC(=O)CCCCC(=O)OCC(C)C`, the outcome was “inactive”.
In the case of `O=C(O)CN(CC(=O)O)CC(=O)O`, the outcome is reported as “inactive”.
